For orientation: AC50 means the concentration giving half of the maximal activity seen.

Records with an inconclusive call do not appear. Activity calls are given as the source filed them. Rule for the calls: active = hit-call score of the fitted dose curve at least 0.9, where 1 is the maximum; inconclusive = response in the unintended direction; inactive = score below 0.9.

Consider 20 compounds from PubChem BioAssay (EPA / NIEHS).

Chain of Adra2b (gene 24174) (P19328 whole entry, looked up): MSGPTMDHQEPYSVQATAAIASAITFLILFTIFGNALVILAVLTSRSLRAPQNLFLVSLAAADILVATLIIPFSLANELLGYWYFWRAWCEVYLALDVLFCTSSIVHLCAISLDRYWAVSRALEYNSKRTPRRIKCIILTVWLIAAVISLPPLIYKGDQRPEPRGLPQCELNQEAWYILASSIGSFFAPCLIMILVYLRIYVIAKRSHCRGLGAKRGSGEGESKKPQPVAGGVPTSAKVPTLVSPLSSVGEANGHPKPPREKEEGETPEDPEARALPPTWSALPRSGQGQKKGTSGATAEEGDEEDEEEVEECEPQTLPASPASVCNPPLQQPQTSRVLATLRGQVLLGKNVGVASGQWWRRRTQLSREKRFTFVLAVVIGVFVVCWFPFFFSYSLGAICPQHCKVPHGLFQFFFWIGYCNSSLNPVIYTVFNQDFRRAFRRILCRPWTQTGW
Chain of rat Neurokinin-1 Receptor (NK1), Tacr1 (gene 24807) (P14600 whole entry, looked up): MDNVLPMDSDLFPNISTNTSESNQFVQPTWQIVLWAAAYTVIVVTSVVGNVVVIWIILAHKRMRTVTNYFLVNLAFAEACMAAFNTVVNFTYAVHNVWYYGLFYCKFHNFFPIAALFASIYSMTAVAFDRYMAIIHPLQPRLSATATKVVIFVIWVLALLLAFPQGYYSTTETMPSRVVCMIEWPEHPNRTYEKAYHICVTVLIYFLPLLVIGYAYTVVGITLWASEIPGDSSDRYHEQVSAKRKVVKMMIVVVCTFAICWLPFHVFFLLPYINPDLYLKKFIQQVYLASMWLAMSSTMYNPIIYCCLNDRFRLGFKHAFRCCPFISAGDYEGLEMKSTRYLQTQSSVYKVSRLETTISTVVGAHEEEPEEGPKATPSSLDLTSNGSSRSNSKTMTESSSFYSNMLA
Chain of rat Corticotropin Releasing Factor Receptor (CRF), Crhr1 (gene 58959) (P35353 whole entry, looked up): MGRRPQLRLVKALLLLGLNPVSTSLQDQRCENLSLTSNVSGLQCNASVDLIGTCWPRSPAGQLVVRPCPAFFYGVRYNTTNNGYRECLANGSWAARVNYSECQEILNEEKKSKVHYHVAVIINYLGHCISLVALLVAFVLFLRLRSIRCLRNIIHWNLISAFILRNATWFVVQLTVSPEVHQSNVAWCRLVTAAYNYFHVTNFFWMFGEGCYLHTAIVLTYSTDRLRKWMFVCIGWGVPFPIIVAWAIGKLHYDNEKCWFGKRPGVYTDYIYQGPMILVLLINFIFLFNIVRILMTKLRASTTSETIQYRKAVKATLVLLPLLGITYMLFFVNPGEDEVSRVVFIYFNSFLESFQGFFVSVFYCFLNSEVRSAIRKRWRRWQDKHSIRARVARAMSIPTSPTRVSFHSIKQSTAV
Chain of rat Adrenergic Receptor, Alpha 2 (Adra2), Non-selective Binding, Adra2a (gene 25083) (P22909 whole entry, looked up): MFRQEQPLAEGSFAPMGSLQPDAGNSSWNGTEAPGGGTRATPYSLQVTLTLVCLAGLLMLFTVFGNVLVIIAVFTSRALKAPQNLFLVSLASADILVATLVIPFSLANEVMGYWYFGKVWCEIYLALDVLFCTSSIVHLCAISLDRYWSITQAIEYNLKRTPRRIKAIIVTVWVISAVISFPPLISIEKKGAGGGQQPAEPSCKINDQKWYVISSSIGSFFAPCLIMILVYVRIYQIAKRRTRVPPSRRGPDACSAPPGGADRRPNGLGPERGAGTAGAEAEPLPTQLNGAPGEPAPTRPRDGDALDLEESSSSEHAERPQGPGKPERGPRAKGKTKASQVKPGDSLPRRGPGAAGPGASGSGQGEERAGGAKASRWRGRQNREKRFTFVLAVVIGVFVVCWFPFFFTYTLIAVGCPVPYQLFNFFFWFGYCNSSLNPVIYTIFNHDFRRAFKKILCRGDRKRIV

The first test has as its target rat Adrenergic Receptor, Alpha 2 (Adra2), Non-selective Binding, Adra2a (gene 25083) (UniProt P22909). Description: NVS_GPCR_rAdra2_NonSelective: NovaScreen (NVS) G Protein-Coupled Receptor Assay for rat Adrenergic Receptor, Alpha 2 (Adra2), Non-selective Binding (AID 2283299). The procedure:
(§1) NVS_GPCR_rAdra2_NonSelective is a biochemical, single-readout assay that uses extracted gene-proteins from Rat cortical membranes in a tissue-based cell-free assay. Measurements were taken 1.25 hours after chemical dosing in a 48-well plate.NVS_GPCR_rAdra2_NonSelective is one of one assay component(s) measured or calculated from the NVS_GPCR_rAdra2_NonSelective assay. It is designed to make measurements of radioligand binding, a form of binding reporter, as detected with scintillation counting signals by Filter-based radiodetection technology.Data from the assay component NVS_GPCR_rAdra2_NonSelective was analyzed into 1 assay endpoint. This assay endpoint, NVS_GPCR_rAdra2_NonSelective, was analyzed in the positive analysis fitting direction relative to DMSO as the negative control and baseline of activity. Using a type of binding reporter, loss-of-signal activity can be used to understand changes in the binding as they relate to the gene Adra2a. Furthermore, this assay endpoint can be referred to as a primary readout, because the performed assay has only produced 1 assay endpoint. To generalize the intended target to other relatable targets, this assay endpoint is annotated to the gpcr intended target family, where the subfamily is rhodopsin-like receptor.
Binding assays used specific radioligands (tritiated, iodinated) with non-radioactive competitive displacement ligands in agonist or antagonist protocols (as indicated) and various reference compounds and inhibitors to titrate specific binding to receptors and transporters. Most enzyme assays (CYPs, kinases, phosphatases, proteases, HDACs) used recombinant protein and specific substrates (fluorescence mostly, some colorimetric and radioactive) and inhibitors, followed by a biochemical separation of substrate and product. All assays for the biochemical HTS were initially run in duplicate at a single concentration (10 uM for CYP450 assays and 25 uM for all others). […] Each assay was run with positive and negative controls, and concurrent controls on every plate. The follow-up (secondary) screen tested active chemical-pairs in concentration series, as well as a few additional assays not tested in the primary screen, some selected negative inactives, and several cases re-run in the concentration series for confirmatory purposes.
As for `S=C1NCCN1`, the outcome was inactive.

In the case of `CCOP(=S)(Oc1cnc(C(C)(C)C)nc1)OC(C)C` (stereo unspecified), the result was inactive.

Regarding `CC(C)[C@H](C(=O)O[C@H](C#N)c1cccc(Oc2ccccc2)c1)c1ccc(Cl)cc1`, the compound was called inactive.

Turning to `CC[C@H](C)[C@H]1O[C@]2(C=C[C@@H]1C)C[C@@H]1C[C@@H](C/C=C(\C)[C@@H](O[C@H]3C[C@H](OC)[C@@H](O[C@H]4C[C@H](OC)[C@@H](NC)[C@H](C)O4)[C@H](C)O3)[C@@H](C)/C=C/C=C3\CO[C@@H]4[C@H](O)C(C)=C[C@@H](C(=O)O1)[C@]34O)O2`, the AC50 is 11.5 µM (active).

For a further test, the target named is rat Corticotropin Releasing Factor Receptor (CRF), Crhr1 (gene 58959) (UniProt P35353). The experiment in a line: NVS_GPCR_rCRF: NovaScreen (NVS) G Protein-Coupled Receptor Assay for rat Corticotropin Releasing Factor Receptor (CRF) (AID 2283300). The method in brief:
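Single-concentration (25 uM, duplicate) radioligand binding on rat cortical membrane preparations, counted by scintillation after 2 h. Activity scored as signal loss relative to DMSO negative control.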
As for `Cc1cc(C2CC2)nc(Nc2ccccc2)n1`, the compound was called inactive.

Regarding `Nc1c(Cl)cc([N+](=O)[O-])cc1Cl`, the result was inactive.

Regarding `CC(C)=CC1C(C(=O)OCN2C(=O)C3=C(CCCC3)C2=O)C1(C)C` (stereo unspecified), the result was inactive.

As for `C#CC(C)(C)NC(=O)c1cc(Cl)cc(Cl)c1`, the outcome was inactive.

Another test concerns the target Adra2b (gene 24174) (UniProt P19328). Description: NVS_GPCR_rmAdra2B: NovaScreen (NVS) G Protein-Coupled Receptor Assay for hybird cells Adrenergic, Alpha 2B Receptor (Adra2B) (AID 2283306). The method in brief: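 Compounds screened first at 25 uM in duplicate, with actives followed up in concentration-response; specific radioligand displacement from hybrid neuroglioma/blastoma cell membrane preparations measured by filter scintillation counting after 1 h, normalized to DMSO.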
Regarding `C[Si](Cn1cncn1)(c1ccc(F)cc1)c1ccc(F)cc1`, the AC50 was 25 µM (active).

Turning to `COc1ccc(C(=CC(=O)N2CCOCC2)c2ccc(Cl)cc2)cc1OC`, the half-maximal activity concentration (AC50) is 11.7 µM (active).

For the compound `CCC(=O)Nc1ccc(Cl)c(Cl)c1`, the compound was classed as inactive.

For the compound `CC[C@H](C)[C@H]1O[C@]2(C=C[C@@H]1C)C[C@@H]1C[C@@H](C/C=C(\C)[C@@H](O[C@H]3C[C@H](OC)[C@@H](O[C@H]4C[C@H](OC)[C@@H](NC)[C@H](C)O4)[C@H](C)O3)[C@@H](C)/C=C/C=C3\CO[C@@H]4[C@H](O)C(C)=C[C@@H](C(=O)O1)[C@]34O)O2`, the AC50 is 34.8 µM (active).

Another test deals with rat Neurotensin Receptor (NTS), Ntsr1 (gene 366274) (UniProt P20789). The experiment in a line: NVS_GPCR_rNTS: NovaScreen (NVS) G Protein-Coupled Receptor Assay for rat Neurotensin Receptor (NTS) (AID 2283308). The method, then: as §1, with “NVS_GPCR_rNTS” for “NVS_GPCR_rAdra2_NonSelective”, “forebrain” for “cortical”, “1 hour” for “1.25 hours”, “plate.NVS_GPCR_rNTS” for “plate.NVS_GPCR_rAdra2_NonSelective”, “NVS_GPCR_rNTS,” for “NVS_GPCR_rAdra2_NonSelective,”, “Ntsr1.” for “Adra2a.”
Chain of rat Neurotensin Receptor (NTS), Ntsr1 (gene 366274) (P20789 whole entry, looked up): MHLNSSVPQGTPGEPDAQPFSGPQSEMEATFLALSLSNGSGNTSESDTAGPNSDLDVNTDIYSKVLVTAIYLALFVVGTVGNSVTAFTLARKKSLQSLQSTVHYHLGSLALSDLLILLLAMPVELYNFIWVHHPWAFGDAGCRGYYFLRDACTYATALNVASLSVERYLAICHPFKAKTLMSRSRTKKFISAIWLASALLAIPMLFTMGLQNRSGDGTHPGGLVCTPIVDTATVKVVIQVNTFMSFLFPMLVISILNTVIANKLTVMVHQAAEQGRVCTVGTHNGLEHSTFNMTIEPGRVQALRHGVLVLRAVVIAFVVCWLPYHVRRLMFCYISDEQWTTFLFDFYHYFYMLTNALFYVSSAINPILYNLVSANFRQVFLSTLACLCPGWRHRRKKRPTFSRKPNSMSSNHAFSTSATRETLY
Binding assays used specific radioligands (tritiated, iodinated) with non-radioactive competitive displacement ligands in agonist or antagonist protocols (as indicated) and various reference compounds and inhibitors to titrate specific binding to receptors and transporters. Most enzyme assays (CYPs, kinases, phosphatases, proteases, HDACs) used recombinant protein and specific substrates (fluorescence mostly, some colorimetric and radioactive) and inhibitors, followed by a biochemical separation of substrate and product. All assays for the biochemical HTS were initially run in duplicate at a single concentration (10 uM for CYP450 assays and 25 uM for all others). Assay-chemical combinations meeting a pre-defined threshold (e.g., 30% inhibition and other criteria defined below) were then run in singleton concentration-response format with maximum concentration of 20 uM for CYPs and 50 uM for all others. Each assay was run with positive and negative controls, and concurrent controls on every plate. The follow-up (secondary) screen tested active chemical-pairs in concentration series, as well as a few additional assays not tested in the primary screen, some selected negative inactives, and several cases re-run in the concentration series for confirmatory purposes.
In the case of `S=C1NCCN1`, the outcome was inactive.

For `CCOP(=O)(OCC)Oc1cc(C)nc(C(C)C)n1`, the outcome was inactive.

Consider `CCOP(=S)(OCC)Oc1cc(C)nc(C(C)C)n1`, for which the outcome was inactive.

For `CCCCSP(=O)(SCCCC)SCCCC`, the call was inactive.

As to `CC1=NNC(=O)N(/N=C/c2cccnc2)C1`, the result was inactive.

For `C=C(C)[C@H]1Cc2c(ccc3c2O[C@@H]2COc4cc(OC)c(OC)cc4[C@@H]2C3=O)O1`, the result was inactive.

Another test concerns the target rat Neurokinin-1 Receptor (NK1), Tacr1 (gene 24807) (UniProt P14600). Description: NVS_GPCR_rNK1: NovaScreen (NVS) G Protein-Coupled Receptor Assay for rat Neurokinin-1 Receptor (NK1) (AID 2283309). The method in brief: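 Competitive radioligand binding to NK1 in rat submaxillary membranes, 1 h incubation, filtration and scintillation read-out. Compounds first screened at 25 uM in duplicate, then concentration-response for actives; signal loss relative to DMSO.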
Take `C[Si](Cn1cncn1)(c1ccc(F)cc1)c1ccc(F)cc1`: the compound was called inactive.

In the case of `CCOP(=O)(OCC)Oc1cc(C)nc(C(C)C)n1`, the call was inactive.

`FC(F)C(F)(F)OCC(Cn1cncn1)c1ccc(Cl)cc1Cl` (stereo unspecified): the call was inactive.

With `CNC(=O)ON=C(C)SC`, the AC50 is 44.1 µM (active).

Regarding `COc1ccc(C(=CC(=O)N2CCOCC2)c2ccc(Cl)cc2)cc1OC`, the compound was classed as inactive.

As for `CCCOCC(=Nc1ccc(Cl)cc1C(F)(F)F)n1ccnc1`, the outcome was inactive.

Take `CSC1=N[C@@](C)(c2ccccc2)C(=O)N1Nc1ccccc1`: the compound was classed as inactive.

With `CC[C@H](C)[C@H]1O[C@]2(C=C[C@@H]1C)C[C@@H]1C[C@@H](C/C=C(\C)[C@@H](O[C@H]3C[C@H](OC)[C@@H](O[C@H]4C[C@H](OC)[C@@H](NC)[C@H](C)O4)[C@H](C)O3)[C@@H](C)/C=C/C=C3\CO[C@@H]4[C@H](O)C(C)=C[C@@H](C(=O)O1)[C@]34O)O2`, the AC50 is 30.6 µM (active).
